BoNT A protease = BoNT/A light chain protease inhibitors, primary screen, biochemical, flow cytometry, MLPCN library. Botulinum neurotoxin type A light chain protease (Clostridium botulinum A str. ATCC 3502). multiplex microsphere protease substrate cleavage. inhibition, % at 10 µM. 360,000 compounds, 0.17% hits; note: plate controls were buffer without enzyme for full effect and enzyme alone for no effect
BoNT-F LC inh = BoNT/F light chain protease inhibitors, primary screen, biochemical, flow cytometry, MLPCN library; Botulinum neurotoxin type F light chain protease (Clostridium botulinum); Multiplex microsphere protease cleavage assay; inhibition, % at 10 µM; 360,000 compounds, 0.22% hits; AID 588497, 2011; in the data active = inhibition above about 35%, passing the limit was not always enough; inconclusive = no clear call, values can overlap the other calls; note: plate controls were buffer without enzyme for full effect and enzyme alone for no effect
Anthrax LF inh2 = Bacillus anthracis LF protease inhibitors, primary screen, biochemical, multiplex microsphere, MLPCN library | Lethal factor (Bacillus anthracis), P15917 | multiplex microsphere protease cleavage assay | inhibition, % at 10 µM | 360,000 compounds, 0.12% hits | AID 588501, 2011; note: plate controls were buffer without enzyme for full effect and enzyme alone for no effect
Bead autofluor = compound fluorescence in toxin protease inhibitor counterscreen. compound autofluorescence counterscreen, microsphere flow cytometry; stronger effect = higher value. fluorescence intensity (test concentration not listed). 360,000 compounds, 3.1% hits; in the data active = fluorescence intensity above about 16000; inconclusive = no clear call, values can overlap the other calls
Numbers without * were called inactive; ? = inconclusive. Rows were chosen to be rich in hits. Some 3.5% of all compounds tested hit in one or more screens of this group. Cut-off read from the data, not from the text of the source, unless noted: active = inhibition above about 30%; inconclusive = no clear call, values can overlap the other calls; inactive = below that.

SMILES	BoNT A protease	BoNT-F LC inh	Anthrax LF inh2	Bead autofluor
C#CCSc1nnc(-c2cccc3ccccc23)o1	0	0	-4	16238*
CCN1C(=O)c2ccccc2S(=O)(=O)c2ccc(C(=O)NCCOC)cc21	2	61*	10	2966
Cc1cc(C(C)(C)C)ccc1OCC(=O)N/N=C\c1c(C)n(C)n(-c2ccccc2)c1=O	-2	-19	-11	3984
COc1cc(C2NC(=O)CCC2[N+](=O)[O-])c(OC)cc1Br (stereo not drawn)	5	-19	-13	3989
CC(=O)c1c(C(C)=O)c(C)n(NC(=O)c2cccnc2)c1C	-1	-3	0	8128
CSc1nnc(-c2cccs2)n1-c1ccccc1	8	9	1	20664*
Cc1c(/C=N/NC(=O)c2cccnc2)c2ccccc2n1Cc1ccccc1	-8	30	-5	24760*
CCN(CC)C(=O)c1ccc(NC(=O)c2cccc(F)c2)cc1	-1	-3	-4	20909*
COc1ccccc1C(=O)NCC(=O)OC(C)C(=O)NC1CCCCC1C (stereo not drawn)	0	6	0	3112
CCOC(=O)c1[nH]c(C)c(/C(O)=C2\C(=O)C(=O)N(CCN(C)C)C2c2ccc(C)o2)c1C (stereo not drawn)	-4	-3	-1	21142*
CCOC(=O)c1cc(OC(=O)c2ccccc2Br)n(-c2ccccc2)n1	0	-6	-2	10633
CCOC(=O)/C(=N\Nc1cccc(C(F)(F)F)c1)N1CCOCC1	0	-1	-3	4396
O=C(CSc1nnc2scc(-c3ccccc3)n12)Nc1nsc(-c2ccc(Cl)cc2)n1	0	-5	0	2910
N#Cc1ccc(N/N=C/c2ccccc2)c([N+](=O)[O-])c1	-1	-1	-2	3331
c1csc(CNCCN2CCOCC2)c1	0	0	-2	16263*
CCCOc1ccc(C(=O)N2CCCC2)cc1OC	?	-1	1	19871*
COc1ccc(C(=O)N2CCCC2)cc1S(=O)(=O)N1CCOCC1	0	-2	2	20709*
C#CCOCCOCCOCCNc1nc(N2CCN(C(=O)[C@H]([C@@H](C)CC)n3cc([C@@H](N)CC(C)C)nn3)CC2)nc(N2CCN(C(=O)[C@H](CCCCN)n3cc([C@@H](N)CO)nn3)CC2)n1	0	-24	-7	4226
Cc1noc(C)c1C(=O)Nc1sc2c(c1C(N)=O)CCCCC2	0	-2	-2	22480*
COc1cccc(-c2cc3nc(C)c(C)c(N4CCN(C(=O)c5ccoc5)CC4)n3n2)c1	0	2	5	3824
COc1cc(C2=NOC(C(=O)N3CCN(c4ccc(F)cc4)CC3)C2)cc(OC)c1OC (stereo not drawn)	-3	-2	-3	17355*
COC(=O)C1=C(C)NC(C)=C(C(=O)OC)C1c1ccc(NC(C)=O)cc1	0	-1	1	10473
COc1ccc(-c2ccnc3nc(-n4cccc4)nn23)cc1	-3	-3	-2	20861*
COCCCNC(=O)CSc1nc2ccccc2c(=O)n1CCCC(=O)NCC1CCCO1 (stereo not drawn)	?	-1	-3	22765*
C/C(=N\NS(=O)(=O)c1ccc(C)c([N+](=O)[O-])c1)c1cc2ccccc2o1	-1	-5	-4	16518*
SMILES	BoNT A protease	BoNT-F LC inh	Anthrax LF inh2	Bead autofluor
COc1ccc(-n2c(SCC(=O)NCCC(C)C)nc3ccsc3c2=O)cc1	1	5	-3	21316*
O=C1CCC(c2ccccc2)N1C(=O)c1cccnc1 (stereo not drawn)	-1	1	-2	23368*
CCOC(=O)c1csc(NC(=O)C2=COCCO2)n1	1	2	1	5351
COc1ccccc1NC(=O)/C=C/c1cc([N+](=O)[O-])ccc1OC(F)F	0	-8	3	6184
CC(C)C(=O)Nc1cccc(C(=O)NCCc2ccc(S(N)(=O)=O)cc2)c1	?	13	-1	20300*
COc1ccc(NC(=O)C(C)N2c3cccc4cccc(c34)S2(=O)=O)cc1OC (stereo not drawn)	2	8	0	10491
COCCN1CCc2c(C)nc3c(-c4ccc(OC)c(OC)c4)cnn3c21	1	2	-11	9041
CCOC(=O)C1C(c2ccccc2)C(C(=O)OCC)C1c1ccccc1 (stereo not drawn)	0	-7	1	9355
CCOC(=O)c1[nH]c2ccc(OC)cc2c1NC(=O)c1nonc1C	0	-5	-8	4476
CCOc1cc(CNCCc2ccc(S(N)(=O)=O)cc2)ccc1OCc1ccccc1	-5	-18	-2	22507*
O=C(CN1C(=O)c2ccccc2C1=O)c1ccccc1	-1	-3	-2	2760
CCN(CC)S(=O)(=O)c1cc(C(=O)Oc2ccccc2OC)ccc1OC	1	4	3	22741*
N/C(=N\OC(=O)c1ccc(Cl)cc1)c1ccccn1	?	8	0	21717*
Cc1ncsc1C(=O)NCc1ccc(N2CCCC2=O)cc1	0	3	-2	16227*
O=C(CN1CCN(Cc2ccccc2)C1=O)NCc1ccc(Cl)cc1	-1	-5	0	5174
Cc1ccc(S(=O)(=O)N(CC(=O)N2CCOCC2)C2CCCCC2)cc1	?	-6	-3	23611*
CC(C)(C)c1cc(NCCCn2ccnc2)n2ncc(-c3ccc(Cl)cc3)c2n1	?	-10	-5	25531*
Cc1cc(C)nc(N2CCCC(CCC(=O)NCc3ccc(F)c(F)c3)C2)n1 (stereo not drawn)	0	-1	-5	4863
CCCNC(=O)c1c(C)cc(=O)oc1C	0	0	-8	16085
Cc1cc(O)c(C(C[N+](=O)[O-])c2ccc(Cl)cc2Cl)c(=O)o1 (stereo not drawn)	-7	-8	-4	17730*
CCN1c2ccccc2S(=O)(=O)c2ccccc21	1	-8	6	3485
CCN1C(=O)/C(=C/C=C2/Sc3ccc4ccccc4c3N2CCO)SC1=S	63*	36*	52*	6919
O=C(NCc1ccc2c(c1)OCO2)c1nn(-c2ccccc2)c(=O)c2ccccc12	?	-8	-9	21677*
COc1cc(C(c2c(C)[nH][nH]c2=O)c2c(C)[nH][nH]c2=O)ccc1OCc1ccc([N+](=O)[O-])cc1	3	-1	1	21766*
CCn1cc(C(=O)NCCN(C)CCc2ccccc2)c(=O)c2cc(S(=O)(=O)N(C)C)ccc21	-1	-3	-2	22712*
CC(=O)Nc1ccc(NC(=O)C(C)OC(=O)CSc2ccc(Br)cc2C)cc1 (stereo not drawn)	-2	3	0	6625
CC(c1ccco1)N(C(=O)c1ccccc1NS(=O)(=O)c1ccc(Cl)c([N+](=O)[O-])c1)c1ccccn1 (stereo not drawn)	3	7	1	9618
O=C(N/N=C/C=C/c1ccccc1[N+](=O)[O-])c1cccnc1	0	3	2	2559
O=C(Oc1ccc(-c2cnc3ccccc3n2)cc1)c1ccco1	-2	-4	1	20475*
CCCc1cnc(Nc2nc(C(N)Cc3ccc(C(F)(F)F)cc3)cs2)nc1 (stereo not drawn)	0	-16	2	2915
